In PubChem BioAssay:
Several values for one entry are separate records, joined by “and”; a condition that tells them apart may be missing. Equal values may be shown once. Inconclusive results are not listed. Activity calls are given as the source filed them.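 How the source made its calls, unless noted: active means binding below the plate cutoff, the plate median minus 3 SD, with a reading above zero; inconclusive means below the plate cutoff but reading exactly zero; inactive means the rest.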

Assays:
[1] = yeast TOR pathway RPL19A-GFP modulators, primary screen, cell-based, S. cerevisiae, multiplex flow cytometry (AID 1862; in the data active means percent of DMSO control GFP below about 86%;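 further: lower values mimic rapamycin by blocking the RPL19A rise seen in DMSO cells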); details: S. cerevisiae RPL19A-GFP strain, flow cytometry fluorescence, 3 h; at 10 µM; stronger effect = lower value
[2] = modulators of MEP2-GFP levels in yeast, primary screen, S. cerevisiae, multiplex flow cytometry (AID 1867;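 active means GFP response, as percent of the DMSO control, above the screen-wide mean plus 3 SD, about 139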;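 further: median GFP channel fluorescence of barcode-gated MEP2-GFP cells measured by flow cytometry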); details: S. cerevisiae MEP2-GFP strain, 3 h, at 10 µM, stronger effect = higher value, 100% means same as DMSO wells
[3] = modulators of CIT2-GFP expression in yeast, primary screen, S. cerevisiae, GFP fusion, multiplex flow cytometry (AID 1870;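 active means percent response above a set limit, the screen-wide mean plus 3 SD, cut at about 130% in these data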;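 further: barcoded CIT2-GFP strain pooled with four other GFP strains with rapamycin as positive control; median GFP fluorescence per well over plate mean of DMSO wells so 100% = DMSO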); details: 3 h, at 10 µM, stronger effect = higher value
[4] = modulators of LAP4-GFP expression in yeast, primary screen, S. cerevisiae, multiplex flow cytometry (AID 1873;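 active means GFP signal, as percent of the solvent control, above the screen mean plus 3 SD, about 149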); details: 3 h, at 10 µM, stronger effect = higher value
[5] = modulators of AGP1-GFP expression in yeast TOR pathway, primary screen, cell-based, multiplex flow cytometry, S. cerevisiae (AID 1887;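 active means GFP signal above the screen-wide mean plus 3 SD, that is over about 124.5% of the solvent control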;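 further: AGP1-GFP fusion strain of S. cerevisiae within a five-strain barcoded multiplex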); details: 3 h, at 10 µM, stronger effect = higher value
[6] = inhibitors of CD8+ T cell-vesicle binding, pilot screen, LFA-1/ICAM-1 modulator project, MLPCN validation set, flow cytometry (AID 2523;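 active means response below a set limit, under 55% cells CD8-positive and vesicle-bound, and CD8 cells' 90th-percentile brightness under 279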;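 on vesicle binding response: mean PE anti-B7-1 fluorescence of CD8+ cells relative to row control; 100% = QL9-loaded vesicles with DMSO vehicle in the same plate row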); details: 2C mouse CD8+ T cells, at 7 µM, stronger effect = lower value; double positive events: measured here: CD8+/vesicle+ event percentage
[7] = target: Integrin beta-1 (Homo sapiens) + Integrin alpha-4 (Homo sapiens) (UniProt P13612+P05556); test: inhibition of HUTS-21 binding to VLA-4, pilot screen, VLA-4 allosteric modulator project, U937 cells, HUTS-21 mAb, flow cytometry, validation set (AID 2674;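 active means inhibition above 50%, about 3 SD of the validation set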;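 further: antibody binding induced by the VLA-4 ligand LDV present at three times its Kd; 0% = LDV ligand with antibody and no compound and 100% = antibody without LDV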); details: HUTS-21 LIBS mAb binding, at 6.7 µM, stronger effect = higher value, binding induced by LDV ligand
Integrin beta-1 (Homo sapiens) + Integrin alpha-4 (Homo sapiens), sequence (P05556 whole entry, looked up): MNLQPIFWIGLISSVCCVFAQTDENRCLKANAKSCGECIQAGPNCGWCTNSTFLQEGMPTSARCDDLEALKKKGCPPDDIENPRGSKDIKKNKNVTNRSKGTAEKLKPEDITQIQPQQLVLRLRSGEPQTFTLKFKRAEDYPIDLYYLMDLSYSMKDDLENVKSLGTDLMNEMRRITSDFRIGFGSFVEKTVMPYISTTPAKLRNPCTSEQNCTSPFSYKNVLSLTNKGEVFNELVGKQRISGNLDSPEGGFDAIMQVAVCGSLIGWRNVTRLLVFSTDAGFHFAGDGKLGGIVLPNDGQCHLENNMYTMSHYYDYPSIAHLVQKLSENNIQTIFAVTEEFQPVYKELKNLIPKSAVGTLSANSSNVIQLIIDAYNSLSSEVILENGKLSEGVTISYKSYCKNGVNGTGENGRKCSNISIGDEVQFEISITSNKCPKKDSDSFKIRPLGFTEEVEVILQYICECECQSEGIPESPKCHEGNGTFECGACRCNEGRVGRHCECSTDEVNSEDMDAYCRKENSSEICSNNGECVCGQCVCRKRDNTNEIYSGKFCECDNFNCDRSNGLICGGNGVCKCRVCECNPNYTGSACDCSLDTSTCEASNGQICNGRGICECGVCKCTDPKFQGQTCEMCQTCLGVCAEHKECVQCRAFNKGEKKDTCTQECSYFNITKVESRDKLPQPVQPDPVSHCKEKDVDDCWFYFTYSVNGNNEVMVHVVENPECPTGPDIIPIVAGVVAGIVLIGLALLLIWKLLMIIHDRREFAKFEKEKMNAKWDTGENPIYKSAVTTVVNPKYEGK
Integrin beta-1 (Homo sapiens) + Integrin alpha-4 (Homo sapiens), sequence (P13612 whole entry, looked up): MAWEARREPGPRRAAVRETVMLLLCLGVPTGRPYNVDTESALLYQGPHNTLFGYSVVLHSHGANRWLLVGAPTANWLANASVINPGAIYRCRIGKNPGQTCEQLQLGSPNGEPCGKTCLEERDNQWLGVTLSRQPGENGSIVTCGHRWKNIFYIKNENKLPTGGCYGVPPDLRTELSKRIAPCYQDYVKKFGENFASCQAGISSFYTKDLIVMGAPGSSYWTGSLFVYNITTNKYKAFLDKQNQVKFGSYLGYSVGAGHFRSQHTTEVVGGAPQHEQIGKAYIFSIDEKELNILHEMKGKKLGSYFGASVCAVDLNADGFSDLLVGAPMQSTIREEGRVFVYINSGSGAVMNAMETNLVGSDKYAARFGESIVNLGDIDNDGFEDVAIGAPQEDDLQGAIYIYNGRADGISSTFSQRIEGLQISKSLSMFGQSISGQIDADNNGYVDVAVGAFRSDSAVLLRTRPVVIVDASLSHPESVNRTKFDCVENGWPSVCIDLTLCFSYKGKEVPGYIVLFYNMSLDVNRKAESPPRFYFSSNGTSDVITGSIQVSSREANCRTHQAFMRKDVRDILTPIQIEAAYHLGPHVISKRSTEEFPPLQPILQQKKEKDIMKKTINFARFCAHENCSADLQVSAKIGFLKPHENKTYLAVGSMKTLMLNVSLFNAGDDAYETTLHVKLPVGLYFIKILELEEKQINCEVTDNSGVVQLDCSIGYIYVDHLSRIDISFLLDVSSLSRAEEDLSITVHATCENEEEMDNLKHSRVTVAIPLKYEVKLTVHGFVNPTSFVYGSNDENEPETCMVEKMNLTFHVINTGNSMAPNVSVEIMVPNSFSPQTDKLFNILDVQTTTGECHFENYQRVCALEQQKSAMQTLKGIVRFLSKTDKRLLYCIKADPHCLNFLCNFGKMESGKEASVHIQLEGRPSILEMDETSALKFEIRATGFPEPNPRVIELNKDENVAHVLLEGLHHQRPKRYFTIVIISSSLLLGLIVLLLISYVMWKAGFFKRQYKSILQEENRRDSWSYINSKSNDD

[8] = superoxide lowering in aged yeast cells, pilot screen, validation compound set (AID 2706;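 active means superoxide response below 65% of plate, a cut near 3 SD across the whole screen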;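 further: yeast exposed to compound for one week at 30 degrees C before staining; 100% = mean of all compound wells on the same plate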); details: S. cerevisiae aging, superoxide DHE fluorescence; at 10 µM; stronger effect = lower value
[9] = target: Beta-adrenergic receptor kinase 1 (Homo sapiens) (UniProt P25098); test: GRK2 binders displacing RNA aptamer, biochemical, validation, human GRK2, bead flow cytometry (AID 488806;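 active means aptamer binding inhibition above 30%, about 3 SD of noise from non-fluorescent compounds; inactive means inhibition at or below 30%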); details: bead-bound GRK2, FAM-aptamer displacement, at 10 µM, stronger effect = higher value
Beta-adrenergic receptor kinase 1 (Homo sapiens), sequence (P25098 whole entry, looked up): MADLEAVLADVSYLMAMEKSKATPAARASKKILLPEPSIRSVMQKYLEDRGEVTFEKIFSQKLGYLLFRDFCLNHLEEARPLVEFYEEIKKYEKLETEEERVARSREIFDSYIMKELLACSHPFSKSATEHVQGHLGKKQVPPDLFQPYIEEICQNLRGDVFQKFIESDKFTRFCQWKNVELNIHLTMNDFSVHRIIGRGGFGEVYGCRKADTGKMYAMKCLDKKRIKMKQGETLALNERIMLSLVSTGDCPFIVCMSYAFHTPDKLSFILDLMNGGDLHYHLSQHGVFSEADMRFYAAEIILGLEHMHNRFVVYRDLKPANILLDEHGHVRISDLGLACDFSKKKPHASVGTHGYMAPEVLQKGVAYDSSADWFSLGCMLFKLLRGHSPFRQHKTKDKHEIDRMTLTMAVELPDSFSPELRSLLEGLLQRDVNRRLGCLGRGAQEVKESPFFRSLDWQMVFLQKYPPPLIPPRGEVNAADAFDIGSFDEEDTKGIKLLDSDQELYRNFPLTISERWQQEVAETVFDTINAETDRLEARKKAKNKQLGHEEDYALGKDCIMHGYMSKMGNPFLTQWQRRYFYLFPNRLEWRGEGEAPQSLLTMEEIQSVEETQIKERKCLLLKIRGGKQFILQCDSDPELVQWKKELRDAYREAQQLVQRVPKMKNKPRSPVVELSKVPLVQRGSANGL

[10] = target: Beta-2 adrenergic receptor (Homo sapiens) (UniProt P07550); test: beta2AR agonists driving receptor internalization, pilot screen, cell-based, FAP fluorogen, flow cytometry, validation set (AID 504459;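 active means percent response above 42, roughly 3 SD of non-fluorescent test compounds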;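 further: agonist-driven loss of surface beta2AR via internalization measured by FAP dye flow cytometry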); details: Am2.2-beta2AR cells, FAP surface receptor flow cytometry; at 10 µM; stronger effect = higher value
Beta-2 adrenergic receptor (Homo sapiens), sequence (P07550 whole entry, looked up): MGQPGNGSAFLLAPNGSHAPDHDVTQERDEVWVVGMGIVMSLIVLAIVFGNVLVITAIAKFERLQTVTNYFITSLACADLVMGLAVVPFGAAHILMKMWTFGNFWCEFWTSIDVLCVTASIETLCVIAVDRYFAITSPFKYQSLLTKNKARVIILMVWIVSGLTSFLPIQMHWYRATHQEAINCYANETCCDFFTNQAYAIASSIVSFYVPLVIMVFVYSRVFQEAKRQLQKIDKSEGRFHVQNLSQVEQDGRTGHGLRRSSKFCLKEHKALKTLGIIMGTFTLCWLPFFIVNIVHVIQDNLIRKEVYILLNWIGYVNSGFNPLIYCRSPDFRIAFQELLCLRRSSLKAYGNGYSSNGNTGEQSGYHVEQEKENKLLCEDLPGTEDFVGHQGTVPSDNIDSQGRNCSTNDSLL

[11] = target: AP-2 complex subunit beta (Homo sapiens) (UniProt P63010); test: inhibitors of arrestin peptide binding to AP2, pilot screen, biochemical, validation set, GST-AP2 beads, flow cytometry (AID 504541;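 active means inhibition above 54%, about 3 SD of non-fluorescent compounds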;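 further: AP2 carries R879A mutation and is captured from E. coli lysate; bead-bound FITC arrestin peptide fluorescence measuring arrestin peptide binding to AP2; 0% = DMSO wells and 100% = excess unlabeled arrestin peptide control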); details: FITC arrestin peptide, at 10 µM, stronger effect = higher value, AP2 beta2 appendage fragment, R879A mutant
AP-2 complex subunit beta (Homo sapiens), sequence (P63010 whole entry, looked up, the tested form may be a part, one chain of several): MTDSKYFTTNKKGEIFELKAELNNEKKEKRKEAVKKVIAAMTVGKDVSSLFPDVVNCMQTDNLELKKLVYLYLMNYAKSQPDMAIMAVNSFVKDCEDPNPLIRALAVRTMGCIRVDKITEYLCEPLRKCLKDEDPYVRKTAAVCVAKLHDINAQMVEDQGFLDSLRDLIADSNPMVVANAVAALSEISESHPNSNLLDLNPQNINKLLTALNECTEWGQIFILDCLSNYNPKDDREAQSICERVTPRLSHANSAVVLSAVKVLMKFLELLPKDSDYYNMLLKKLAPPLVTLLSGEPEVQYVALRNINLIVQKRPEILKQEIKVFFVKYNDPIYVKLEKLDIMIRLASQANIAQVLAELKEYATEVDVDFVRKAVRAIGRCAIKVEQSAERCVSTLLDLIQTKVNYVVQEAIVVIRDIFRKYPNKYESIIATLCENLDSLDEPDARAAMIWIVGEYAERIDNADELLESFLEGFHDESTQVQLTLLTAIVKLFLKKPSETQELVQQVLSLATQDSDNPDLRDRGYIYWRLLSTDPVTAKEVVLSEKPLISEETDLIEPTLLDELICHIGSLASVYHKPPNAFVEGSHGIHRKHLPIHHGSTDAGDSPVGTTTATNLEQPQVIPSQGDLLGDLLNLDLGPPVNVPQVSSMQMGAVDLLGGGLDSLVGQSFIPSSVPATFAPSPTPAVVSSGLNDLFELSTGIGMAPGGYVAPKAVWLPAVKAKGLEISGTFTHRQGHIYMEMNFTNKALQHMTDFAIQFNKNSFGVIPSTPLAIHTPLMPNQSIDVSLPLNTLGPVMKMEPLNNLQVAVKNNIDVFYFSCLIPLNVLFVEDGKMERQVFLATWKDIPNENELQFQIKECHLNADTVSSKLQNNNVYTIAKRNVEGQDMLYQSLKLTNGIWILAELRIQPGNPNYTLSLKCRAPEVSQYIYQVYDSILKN

[12] = yeast V-ATPase proton transport modulators, S. cerevisiae, pHLuorin, HTS validation (AID 504600; in the data active means response above about 15%;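 further: plate controls were DMSO for no effect and reference compound for full effect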); details: S. cerevisiae pHLuorin cytosolic pH, at 10 µM, stronger effect = higher value
[13] = tested on: anti-desmoglein-3 scFv antibody binding to human DSG3; test: inhibitors of anti-DSG3 scFv binding to DSG3, pilot screen, biochemical, validation compound set, bead-based, flow cytometry (AID 588368); details: Protein G beads, DSG3-Fc, scFv-GFP binding, at 10 µM, stronger effect = lower value;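 further: signal is the median channel fluorescence of bead-bound GFP antibody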
[14] = inhibitors of fungal efflux pumps CDR1, CDR2, MDR1, pilot screen, validation compound set, multiplex, phenotypic (AID 588506;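 active means efflux inhibition above 0.42, the validation set average plus 4 SD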;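 further: Nile Red retained in cells so higher fluorescence means more efflux inhibition; 0 = negative control wells and 1 = enniatin B 25 µM full block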); details: S. cerevisiae pump-expressing triplex, Nile Red efflux flow cytometry; at 10 µM; stronger effect = higher value; the pumps come from Candida albicans
[15] = target: ATP-binding cassette sub-family B member 6 (Homo sapiens) (UniProt Q9NP58); test: ABCB6 transporter inhibitors, pilot screen, K562-ABCB6 cells, flow cytometry, validation set (AID 588550;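 active means inhibition above the screen-wide mean plus 3 SD, about 51%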;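 further: 0% = DMSO wells and 100% = benzethonium chloride 70 µM positive control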); details: K562-ABCB6 porphyrin accumulation, 1 h, at 10 µM, stronger effect = higher value
ATP-binding cassette sub-family B member 6 (Homo sapiens), sequence (Q9NP58 whole entry, looked up): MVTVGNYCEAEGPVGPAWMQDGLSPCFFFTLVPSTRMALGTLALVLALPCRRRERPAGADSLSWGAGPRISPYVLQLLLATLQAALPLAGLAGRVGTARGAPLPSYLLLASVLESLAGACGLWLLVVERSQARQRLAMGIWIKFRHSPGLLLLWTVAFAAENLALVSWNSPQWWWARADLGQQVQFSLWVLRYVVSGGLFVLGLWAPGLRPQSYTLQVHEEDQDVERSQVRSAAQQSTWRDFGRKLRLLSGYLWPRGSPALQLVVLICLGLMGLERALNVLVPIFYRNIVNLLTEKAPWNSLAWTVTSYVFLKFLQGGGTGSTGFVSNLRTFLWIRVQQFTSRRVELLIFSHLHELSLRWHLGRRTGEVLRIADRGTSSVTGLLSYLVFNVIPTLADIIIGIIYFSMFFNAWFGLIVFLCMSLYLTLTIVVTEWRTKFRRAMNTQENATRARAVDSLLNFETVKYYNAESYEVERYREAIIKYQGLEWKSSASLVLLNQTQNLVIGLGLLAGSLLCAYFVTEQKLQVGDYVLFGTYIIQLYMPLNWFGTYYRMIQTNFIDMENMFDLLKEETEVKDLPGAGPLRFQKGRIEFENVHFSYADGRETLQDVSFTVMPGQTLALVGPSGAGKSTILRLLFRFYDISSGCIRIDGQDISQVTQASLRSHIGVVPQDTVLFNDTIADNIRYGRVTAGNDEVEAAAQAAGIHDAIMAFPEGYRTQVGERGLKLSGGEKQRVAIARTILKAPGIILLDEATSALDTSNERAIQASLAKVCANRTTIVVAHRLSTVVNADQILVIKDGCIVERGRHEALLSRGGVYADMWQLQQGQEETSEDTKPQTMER

[16] = promoters of myeloid differentiation in arrested cells, primary screen, cell-based, GFP/MAC1 double positive, flow cytometry, validation set (AID 588685;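 active means differentiation response of at least 50%, scaled between solvent and reference control, from cells with both markers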;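 further: compound exposure lasts four days before antibody staining and flow analysis; 0% = DMSO wells and 100% = 5 µM fulvestrant positive control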); details: ER-HoxA9 marrow cells, stronger effect = higher value, normalized: vehicle 0, fulvestrant 100

CN(C)c1ccc(C(CN)c2c[nH]c3ccccc23)cc1 (stereo not drawn)
61.4%: double positive events [6]
inactive: percent of DMSO control GFP [1] 106% | GFP response vs DMSO [2] 109% | percent response of DMSO control [3] 104% | GFP response vs DMSO [4] 108% | GFP response, % of DMSO [5] 107% | vesicle binding response [6] 112% | inhibition [7] 9.63% | superoxide response (% of plate) [8] 99.4% | aptamer binding inhibition [9] -10% | response [10] 4.69% | inhibition [11] 33.6% | response [12] -9.67% | binding (% of control) [13] 102% | efflux inhibition (fraction of control) [14] 0.09 | inhibition [15] -9% | differentiation response [16] -16.3%

Cc1ccc(-c2nn(-c3cccc(F)c3)cc2CN2CCN(c3ccccn3)CC2)o1
inactive: percent of DMSO control GFP [1] 101% | GFP response vs DMSO [2] 107% | percent response of DMSO control [3] 92% | GFP response vs DMSO [4] 123% | GFP response, % of DMSO [5] 101% | vesicle binding response [6] 2920% | inhibition [7] 0.94% | superoxide response (% of plate) [8] 95.7% | aptamer binding inhibition [9] 5% | response [10] 25.4% | inhibition [11] 5.48% | response [12] -6.07% | binding (% of control) [13] 101% | efflux inhibition (fraction of control) [14] 0.37 | inhibition [15] 12% | differentiation response [16] -23.2%
54.2%: double positive events [6]

O=C1NC(=O)C(c2ccccc2)(c2ccccc2)N1
58.7% and 60.5%: double positive events [6]
inactive: percent of DMSO control GFP [1] 102% | GFP response vs DMSO [2] 107% | percent response of DMSO control [3] 93.9% | GFP response vs DMSO [4] 93.3% | GFP response, % of DMSO [5] 99.6% | vesicle binding response [6] 114% and 142% | inhibition [7] 20.4% and -2.11% | superoxide response (% of plate) [8] 102% and 98.5% | aptamer binding inhibition [9] -2% and 2% | response [10] 5.51% | inhibition [11] 1.12% and -5.85% | response [12] 8.2% and -0.2% | binding (% of control) [13] 97% and 99.3% | efflux inhibition (fraction of control) [14] -0.44 and 0.29 | inhibition [15] 11% and 12% | differentiation response [16] -0.18% and -8.27%

Cc1ccc(CN2CCN(Cc3cn[nH]c3C3CCCCC3)CC2CCO)cc1 (stereo not drawn)
58.2%: double positive events [6]
inactive: percent of DMSO control GFP [1] 102% | GFP response vs DMSO [2] 103% | percent response of DMSO control [3] 97.7% | GFP response vs DMSO [4] 106% | GFP response, % of DMSO [5] 122% | vesicle binding response [6] 264% | inhibition [7] 21% | superoxide response (% of plate) [8] 87.9% | aptamer binding inhibition [9] 0% | response [10] -22.7% | inhibition [11] 7.73% | response [12] -2.29% | binding (% of control) [13] 103% | efflux inhibition (fraction of control) [14] 0.08 | inhibition [15] 8% | differentiation response [16] -5.97%

CCC(C)NCCOc1ccccc1C (stereo not drawn)
61.2%: double positive events [6]
inactive: percent of DMSO control GFP [1] 104% | GFP response vs DMSO [2] 101% | percent response of DMSO control [3] 105% | GFP response vs DMSO [4] 97% | GFP response, % of DMSO [5] 108% | vesicle binding response [6] 115% | inhibition [7] 5.61% | superoxide response (% of plate) [8] 104% | aptamer binding inhibition [9] -4% | response [10] -6.41% | inhibition [11] 29% | response [12] -2.79% | binding (% of control) [13] 96.8% | efflux inhibition (fraction of control) [14] -0.61 | inhibition [15] 12% | differentiation response [16] -16.3%

CC(C)(C)OC(=O)N1CC(O)CC1C(=O)OCC(=O)c1ccc(Cl)cc1 (stereo not drawn)
61.3%: double positive events [6]
inactive: percent of DMSO control GFP [1] 105% | GFP response vs DMSO [2] 98.3% | percent response of DMSO control [3] 113% | GFP response vs DMSO [4] 90.7% | GFP response, % of DMSO [5] 105% | vesicle binding response [6] 222% | inhibition [7] 2.66% | superoxide response (% of plate) [8] 105% | aptamer binding inhibition [9] 0% | response [10] -16.2% | inhibition [11] -13.3% | response [12] 2.73% | binding (% of control) [13] 98.2% | efflux inhibition (fraction of control) [14] 0.14 | inhibition [15] -6% | differentiation response [16] 8.06%

CCOC(=O)C1=C2c3ccc4ccccc4c3CC(C)(C)N2C(=O)C1=O
62%: double positive events [6]
inactive: percent of DMSO control GFP [1] 104% | GFP response vs DMSO [2] 93% | percent response of DMSO control [3] 99.6% | GFP response vs DMSO [4] 78.6% | GFP response, % of DMSO [5] 85.1% | vesicle binding response [6] 205% | inhibition [7] -4.52% | superoxide response (% of plate) [8] 114% | aptamer binding inhibition [9] 3% | response [10] 7.03% | inhibition [11] 1.16% | response [12] -4.69% | binding (% of control) [13] 96.8% | efflux inhibition (fraction of control) [14] -0.17 | inhibition [15] -3% | differentiation response [16] -8.8%

COCCNC(=O)CSc1ccc(Cl)cc1
inactive: percent of DMSO control GFP [1] 104% | GFP response vs DMSO [2] 106% | percent response of DMSO control [3] 105% | GFP response vs DMSO [4] 88.7% | GFP response, % of DMSO [5] 103% | vesicle binding response [6] 245% | inhibition [7] -0.45% | superoxide response (% of plate) [8] 112% | aptamer binding inhibition [9] 1% | response [10] -6.87% | inhibition [11] 7.8% | response [12] -1.2% | binding (% of control) [13] 92% | efflux inhibition (fraction of control) [14] 0.14 | inhibition [15] 10% | differentiation response [16] -12.5%
62.8%: double positive events [6]

COc1cc(C(=S)N(C)C)ccc1O
inactive: percent of DMSO control GFP [1] 107% | GFP response vs DMSO [2] 104% | percent response of DMSO control [3] 113% | GFP response vs DMSO [4] 92.6% | GFP response, % of DMSO [5] 116% | vesicle binding response [6] 115% | inhibition [7] -11.8% | superoxide response (% of plate) [8] 92.7% | aptamer binding inhibition [9] -1% | response [10] 8.54% | inhibition [11] -1.41% | response [12] 3.06% | binding (% of control) [13] 101% | efflux inhibition (fraction of control) [14] -0.005 | inhibition [15] -8% | differentiation response [16] 15.9%
62.6%: double positive events [6]
